Bioassay records: PubChem, National Center for Advancing Translational Sciences (NCATS)
Hits are enriched below; roughly 11% of the tested compounds scored in any of these assays.
ALDH1A1 inh = blocks purified human ALDH1A1 activity | actives 7.3% (n = 220,000) | AID 1030 | Purified ALDH1A1, NADH fluorescence, propionaldehyde substrate | Potency, µM (highest dose often 75.3 µM), for inactives: top-dose activity, negative = inhibition, most hits filed as inhibitors | P00352;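 note: potency is the fitted concentration of half-maximal effect; plate controls were no enzyme wells and a reference inhibitor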
Target sequence (P00352 whole entry, looked up): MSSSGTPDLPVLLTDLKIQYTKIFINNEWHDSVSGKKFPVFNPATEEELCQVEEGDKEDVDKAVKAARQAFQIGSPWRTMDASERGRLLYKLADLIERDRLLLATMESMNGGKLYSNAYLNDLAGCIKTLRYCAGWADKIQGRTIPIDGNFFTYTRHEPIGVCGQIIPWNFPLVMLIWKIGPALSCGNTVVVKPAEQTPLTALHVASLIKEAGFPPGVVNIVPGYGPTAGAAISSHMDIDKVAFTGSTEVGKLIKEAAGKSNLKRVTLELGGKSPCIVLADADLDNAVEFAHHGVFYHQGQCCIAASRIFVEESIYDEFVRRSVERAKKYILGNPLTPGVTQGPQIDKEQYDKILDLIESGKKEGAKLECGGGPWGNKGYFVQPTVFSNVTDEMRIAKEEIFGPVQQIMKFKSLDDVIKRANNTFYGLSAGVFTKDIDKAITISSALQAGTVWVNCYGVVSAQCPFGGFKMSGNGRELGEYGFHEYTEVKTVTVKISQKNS
HPGD inh = HPGD (human) dehydrogenase inhibition; AID 894; P15428; actives 4.3% (n = 150,000); purified HPGD, NADH fluorescence kinetic, PGE2 substrate; Potency, µM, without a hit: top-dose activity change, negative = inhibition, hits mostly inhibitors; note: potency is the fitted concentration of half-maximal effect
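20 nM HPGD preincubated 15 min at room temperature with compound in 50 mM Tris-HCl pH 8, 0.01% Tween 20. Started with 1 mM NAD+ and 30 uM prostaglandin E2; NADH fluorescence (360/450 nm) read 5 times over 30-s intervals, last minus first.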
PNC assembly inh = perinucleolar compartment assembly inhibition; PC3M PTB-GFP, PNC prevalence imaging, 16 h; stronger effect = lower value; activity change (PNC), negative = inhibition, % at 10 µM; actives 3.1% (n = 140,000); AID 2417;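 active = readout at or below -70, meaning at least 70% loss of cells showing the perinucleolar compartment, a nuclear body marking cancer cells; inconclusive = readout between -30 and a set limit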;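 note: plate controls were DMSO wells for no effect and camptothecin positive control wells for full effect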
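Read-out is percentage of cells bearing a perinucleolar compartment, from automated 20x imaging of fixed, Hoechst-stained PC3M PTB-GFP cells. Cells were seeded 4 h, then exposed 16 h to compound (23 nl of library stock) in duplicate plates.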
* = called active by the depositor; ? = inconclusive; nt = no result shown; [ ] = dose if it differs, or a comment. Unless noted, calls come from the whole dose curve; as a rule, active = well fitted inhibition curve with a large enough effect (not every such curve was filed as active); inconclusive = small, poorly fitted or top-dose-only effect, or another doubt; inactive = no such curve, though single readings can be large or run the other way. Unless noted, % is set by controls: 0 for no effect and ±100 for the full control effect.

SMILES | ALDH1A1 inh | HPGD inh | PNC assembly inh
CCOc1ccccc1Nc1ccnc2cc(Cl)ccc12 | -4% | nt | nt
COc1cc(/C=N/OCC(=O)Nc2ccc(OC(F)F)cc2)ccc1OCc1ccccc1 | -2% | -14% | -6
Nn1c(SCC(=O)Nc2cccc(F)c2)nnc1C1CCCCC1 | 0% | -7% | 0
C=CCNC(=O)c1cc(Cl)ccc1Cl | 0% | 20µM* | -9
COc1ccc(C(=O)NCc2ccc3[nH]c(C)cc3c2)cc1OC | 20µM* | nt | nt
O=C(CN1CCN(Cc2ccccc2)CC1)N/N=C/c1c[nH]c2ccccc12 | 6% | -6% | 26
COc1cc(SC)ccc1C(=O)NCCCOC(C)C | 4% | -13% | -2
Cc1nn(-c2nc3ccccc3s2)c(C)c1Oc1ccccc1O | 5% | ? | -100*
CCOC(=O)c1[nH]c(C(=O)O)c(CCN(CC)CC)c1C | 5% | -2% | 0
CCOc1ccc(NC(=O)c2ccc(NCC(=O)N3CCCCCC3)cc2)cc1 | 6.3µM* | nt | nt
O=C(NCc1ccco1)/C(=C/c1cccnc1)NC(=O)c1ccco1 | 6% | -3% | -12
N#CC(C#N)=C1NC2(CCCC2)Cc2ccccc21 | ? | -3% | -19
O=C(NCCN=C1NS(=O)(=O)c2ccccc21)c1ccncc1 | 3% | -3% | 29
COC(=O)c1cn[nH]c1NC(=S)Nc1ccc(C)cc1Cl | 7.9µM* | -27% | 18
CC(C)c1ccccc1S(=O)c1ccccc1C(C)(C)O (stereo not drawn) | 24%[13.5 µM] | -3% | nt
C#CCCCO/N=C1/[C@H]2O[C@@H]2[C@@H](O)[C@H]2[C@H]1CCn1c(=O)n([C@@H](CC)c3ccccc3)c(=O)n12 | -9%[13.5 µM] | nt | nt
CCCC(=O)Nc1cc(C(F)(F)F)ccc1N1CCOCC1 | 3.2µM* | nt | nt
COc1ccc(C2(C(=O)NCc3ccco3)CCCC2)cc1OC | 0% | -4% | 11
Cc1ccc2c(CC(=O)NCc3ccc4c(c3)OCO4)coc2c1 | 4.5µM* | -5% | -16
O=C(O)CC(c1cccc2ccccc12)N1Cc2ccccc2C1=O (stereo not drawn) | 5% | nt | nt
COc1ccc(C(c2nnnn2Cc2cccs2)N2CCN(c3ccc(F)cc3)CC2)cc1OC (stereo not drawn) | ? | -24% | -28
COC(=O)CNc1nc(Cl)nc(Nc2ccc(Cl)cc2)n1 | 25% | nt | nt
CCCOC(=O)CSC1=C(C#N)C(c2ccccc2OC)C(C#N)C(=O)N1 (stereo not drawn) | -12% | -14% | -97*
COc1ccc(OCc2nc(C#N)c(NCCCn3ccnc3)o2)cc1 | 5% | nt | nt
Cc1nnc(NC(=O)CSc2cn(CCNC(=O)c3ccccc3)c3ccccc23)s1 | 1.6µM* | -1% | ?
SMILES | ALDH1A1 inh | HPGD inh | PNC assembly inh
COc1cc(-c2nn3c(-c4ccccn4)nnc3s2)cc(OC)c1OC | 8% | ? | 15
CC(C)(C)NC(=O)C(c1ccncc1)N(C(=O)Cn1nnc(-c2ccc(F)cc2)n1)c1ccc(F)cc1 (stereo not drawn) | 0% | nt | nt
CC(/C=C/c1ccccc1)=N/NC(=O)CNC(=O)c1ccccc1F | 3% | nt | nt
COC(=O)N1[C@H](C)C=C[C@]1(Cc1ccccc1)C(=O)NCc1ccccn1 | ? | -6% | nt
Cc1ccccc1N1C(=O)c2cccc3c(N(C)CCO)ccc(c23)C1=O | ? | -19% | -80*
CCN1C(=O)N(CC)C2C1N(C(C)=O)C(=O)N2C(C)=O (stereo not drawn) | 3% | 3% | ?
O=C(Nc1ccc(O)cc1C(=O)O)c1cccc(Br)c1 | 11% | -18% | -6
CC(=O)c1sc(N/N=C\c2ccccc2O)nc1C | -6% | nt | nt
